This is one part of a sample in which the strongest signals are shown more often than they occur.
B1: Epa23 (Candida glabrata) (protein)
chain: MGSSHHHHHHSSGLVPRGSHMIPNPFEGTINNFPSGCSPNHGLYNRGLTMELYNYSYIHPQSIQSYFNTSTLKKMEKGQCWDPSYLDVNYPRTGYKTHNRFAKVNGIDGILDFEFNPTRSCVPSKGQLPQNYNYPLQFTLSNFTMLLYGYFKPKVTAKHTFTIFADDLLFLNFGAGNAFDCCQQQDTIDDFGNYQAYALWGSDTQQNTLTVNLDANIYYPIRMFYNNRDFKGALNMYFTTDESNTKINDFSGYLFNIPDSSEGCPAHISYETECGNVSG
B2: FaeGac (Escherichia coli) (protein)
chain: WMTGDFNGSVDIGGSITADDYRQKWEWKVGTGLNGFGNVLNDLTNGGTKLTITVTGNKPILLGRTKEAFATPVTGGVDGIPHIAFTDYEGASVVLRKPDGETNKNGLAYFVLPMKNAGGTKVGSVKVNASYAGVLGRGGVTSADGELLSLFADGLSSIFYGGLPRGSELSAGSAAAARTKLFGSLSRDDILGQIQRVNANVTSLVDVAGSYRENMEYTDGNVVSAAYALGIANGQTIEATFNQAVTTSTQWSAPLNVAITYY

Key:
Experiment in all cases: glycan array binding signal (z-score within array); higher = stronger binding
Conditions in all cases: glycan notation: IUPAC condensed, linker removed
[1] = biological target: Glc(a1-6)Glc(a1-6)Glc(a1-6)Glc
How it was run: (§1)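 Glycan array data were curated from 3228 arrays in the Consortium for Functional Glycomics database and kept only where the protein sequence was available. Glycan names were converted to IUPAC-condensed notation, and columns mapping to the same glycan were averaged. The binding signal is a within-array Z-score, averaged across arrays of the same protein sequence at different concentrations or buffers and across linkers. Negative Z-scores can be read as non-binding.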

[2] = biological target: GlcNAc(b1-2)[GlcNAc(b1-4)]Man(a1-3)[GlcNAc(b1-2)Man(a1-6)]Man(b1-4)GlcNAc(b1-4)GlcNAc
How it was run: as §1

[3] = biological target: GlcNAc(b1-3)Gal(b1-4)GlcNAc(b1-2)Man(a1-3)[GlcNAc(b1-3)Gal(b1-4)GlcNAc(b1-2)Man(a1-6)]Man(b1-4)GlcNAc(b1-4)[Fuc(a1-6)]GlcNAc
How it was run: as §1

[4] = biological target: GlcNAc(b1-3)Gal(b1-4)GlcNAc(b1-3)Gal(b1-4)GlcNAc(b1-2)Man(a1-3)[GlcNAc(b1-3)Gal(b1-4)GlcNAc(b1-3)Gal(b1-4)GlcNAc(b1-2)Man(a1-6)]Man(b1-4)GlcNAc(b1-4)[Fuc(a1-6)]GlcNAc
How it was run: as §1

[5] = biological target: GlcNAc(b1-3)Gal(b1-4)GlcNAc(b1-3)Gal(b1-4)GlcNAc(b1-2)[GlcNAc(b1-3)Gal(b1-4)GlcNAc(b1-3)Gal(b1-4)GlcNAc(b1-6)]Man(a1-6)[GlcNAc(b1-3)Gal(b1-4)GlcNAc(b1-3)Gal(b1-4)GlcNAc(b1-2)Man(a1-3)]Man(b1-4)GlcNAc(b1-4)[Fuc(a1-6)]GlcNAc
How it was run: as §1

GlcNAc(b1-3)GalNAc = biological target: GlcNAc(b1-3)GalNAc
How it was run: as §1

Kdn(a2-3)Gal(b1-4)Glc = biological target: Kdn(a2-3)Gal(b1-4)Glc
How it was run: as §1

[6] = biological target: Man(a1-2)Man(a1-3)[Man(a1-2)Man(a1-6)]Man(a1-6)[Man(a1-2)Man(a1-2)Man(a1-3)]Man
How it was run: as §1

[7] = biological target: Man(a1-3)[Man(a1-6)]Man(a1-6)[Man(a1-2)Man(a1-3)]Man(b1-4)GlcNAc(b1-4)GlcNAc
How it was run: as §1

[8] = biological target: Man(a1-3)[Man(a1-6)]Man(a1-6)[Man(a1-3)]Man
How it was run: as §1

[9] = biological target: Neu5Ac(a2-3)Gal(b1-3)GalNAc(b1-4)[Neu5Ac(a2-3)]Gal(b1-4)Glc
How it was run: as §1

[10] = biological target: Neu5Ac(a2-3)Gal(b1-3)GalNAc6S
How it was run: as §1

[11] = biological target: Neu5Ac(a2-3)Gal(b1-3)[Fuc(a1-4)]GlcNAc
How it was run: as §1

[12] = biological target: Neu5Ac(a2-3)Gal(b1-4)GlcNAc(b1-2)Man(a1-3)[Neu5Ac(a2-3)Gal(b1-4)GlcNAc(b1-2)Man(a1-6)]Man(b1-4)GlcNAc(b1-4)GlcNAc
How it was run: as §1

[13] = biological target: Neu5Ac(a2-3)Gal(b1-4)GlcNAc(b1-2)[Neu5Ac(a2-3)Gal(b1-4)GlcNAc(b1-4)]Man(a1-3)[GlcNAc(b1-4)][Neu5Ac(a2-3)Gal(b1-4)GlcNAc(b1-4)Man(a1-6)]Man(b1-4)GlcNAc(b1-4)GlcNAc
How it was run: as §1

[14] = biological target: Neu5Ac(a2-3)Gal(b1-4)[Fuc(a1-3)]GlcNAc(b1-3)Gal(b1-4)GlcNAc
How it was run: as §1

[15] = biological target: Neu5Ac(a2-3)[GalNAc(b1-4)]Gal(b1-4)GlcNAc
How it was run: as §1

[16] = biological target: Neu5Ac(a2-6)Gal(b1-4)GlcNAc(b1-6)[Gal(b1-3)GlcNAc(b1-3)]Gal(b1-4)Glc
How it was run: as §1

[17] = biological target: Neu5Ac(a2-8)Neu5Ac(a2-3)[GalNAc(b1-4)]Gal(b1-4)Glc
How it was run: as §1

[18] = biological target: Neu5Ac9Ac(a2-3)Gal(b1-4)GlcNAc
How it was run: as §1

[19] = biological target: Neu5Ac9Ac(a2-6)Gal(b1-4)GlcNAc
How it was run: as §1

[20] = biological target: Neu5Gc(a2-3)Gal(b1-4)GlcNAc
How it was run: as §1

[21] = biological target: Neu5Gc(a2-8)Neu5Gc(a2-3)Gal(b1-4)GlcNAc
How it was run: as §1

[22] = biological target: Neu5Gc(b2-6)Gal(b1-4)GlcNAc
How it was run: as §1

[23] = biological target: Fuc(a1-3)[Gal(b1-4)]GlcNAc
How it was run: as §1

Gal(a1-3)Gal(b1-3)GlcNAc = biological target: Gal(a1-3)Gal(b1-3)GlcNAc
How it was run: as §1

[24] = biological target: Gal(b1-4)GlcNAc(b1-3)Gal(b1-4)GlcNAc
How it was run: as §1

Gal3S6S(b1-4)GlcNAc6S = biological target: Gal3S6S(b1-4)GlcNAc6S
How it was run: as §1

Glc(a1-4)Glc = biological target: Glc(a1-4)Glc
How it was run: as §1

Glc(a1-6)Glc(a1-6)Glc = biological target: Glc(a1-6)Glc(a1-6)Glc
How it was run: as §1

Glc(b1-4)Glc = biological target: Glc(b1-4)Glc
How it was run: as §1

GlcA(b1-3)Gal = biological target: GlcA(b1-3)Gal
How it was run: as §1

[25] = biological target: GlcNAc(a1-3)Gal(b1-4)GlcNAc
How it was run: as §1

[26] = biological target: Man(a1-2)Man(a1-2)Man(a1-6)[Man(a1-3)]Man
How it was run: as §1

[27] = biological target: Man(a1-2)Man(a1-3)[Man(a1-6)]Man(a1-6)[Man(a1-2)Man(a1-3)]Man(b1-4)GlcNAc(b1-4)GlcNAc
How it was run: as §1

Neu5Ac(a2-3)Gal(b1-4)Glc = biological target: Neu5Ac(a2-3)Gal(b1-4)Glc
How it was run: as §1

[28] = biological target: Neu5Gc(a2-3)Gal(b1-3)GlcNAc
How it was run: as §1

Binder	glycan array binding signal (z-score) [1]	glycan array binding signal (z-score) [2]	glycan array binding signal (z-score) [3]	glycan array binding signal (z-score) [4]	glycan array binding signal (z-score) [5]	glycan array binding signal (z-score) (GlcNAc(b1-3)GalNAc)	glycan array binding signal (z-score) (Kdn(a2-3)Gal(b1-4)Glc)	glycan array binding signal (z-score) [6]	glycan array binding signal (z-score) [7]	glycan array binding signal (z-score) [8]	glycan array binding signal (z-score) [9]	glycan array binding signal (z-score) [10]	glycan array binding signal (z-score) [11]	glycan array binding signal (z-score) [12]	glycan array binding signal (z-score) [13]	glycan array binding signal (z-score) [14]	glycan array binding signal (z-score) [15]	glycan array binding signal (z-score) [16]	glycan array binding signal (z-score) [17]	glycan array binding signal (z-score) [18]	glycan array binding signal (z-score) [19]	glycan array binding signal (z-score) [20]	glycan array binding signal (z-score) [21]	glycan array binding signal (z-score) [22]	glycan array binding signal (z-score) [23]	glycan array binding signal (z-score) (Gal(a1-3)Gal(b1-3)GlcNAc)	glycan array binding signal (z-score) [24]	glycan array binding signal (z-score) (Gal3S6S(b1-4)GlcNAc6S)	glycan array binding signal (z-score) (Glc(a1-4)Glc)	glycan array binding signal (z-score) (Glc(a1-6)Glc(a1-6)Glc)	glycan array binding signal (z-score) (Glc(b1-4)Glc)	glycan array binding signal (z-score) (GlcA(b1-3)Gal)	glycan array binding signal (z-score) [25]	glycan array binding signal (z-score) [26]	glycan array binding signal (z-score) [27]	glycan array binding signal (z-score) (Neu5Ac(a2-3)Gal(b1-4)Glc)	glycan array binding signal (z-score) [28]
B1	-0.278	-0.21	-0.199	-0.176	-0.093	-0.243	-0.263	-0.233	-0.22	-0.232	-0.24	-0.246	-0.296	-0.249	-0.243	-0.288	-0.198	-0.13	-0.297	-0.225	-0.239	-0.274	-0.215	-0.194													
B2													0.445				-0.863								-0.598	-0.126	-0.084	1.17	5.96	6.71	4.43	-0.705	0.229	3.1	0.527	-0.81	-0.826
